The supplement of paper PMC10849652
The full data set covers some 8,800 targets. This sample favours those with a hit. About 0.5% of all pairs of compound and target were hits.

Experiments:
Assay in all cases: log2 fold change, soluble protein after heating vs DMSO (PISA); higher = thermal stabilisation; K562 lysate, 10 uM; active = over 0.2 and 3.5 SD of the protein, either way, in both replicates (recomputed)
[1] = compound: CN1CC[C@H](c2c(O)cc(O)c3c(=O)cc(-c4ccccc4Cl)oc23)[C@H](O)C1 [alvocidib]
Procedure, shortened: (§1)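 Soluble protein was defined as the supernatant remaining after 21,000xg for 90 min, following pooling of heated aliquots and adjustment to 0.5% NP-40 at 4°C. Before that, crude K562 extract at 1 mg/mL protein in PBS pH 7.4 with 1 mM MgCl2 was treated with 10 μM compound for 30 min and heated for 3 min across 48°C-58°C. Quantification used TMTpro 16plex LC-MS/MS with channel sums equalised, and values are log-two fold changes in thermal stability relative to solvent controls from duplicates.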

[2] = compound: CN1CCc2c(c3ccccc3n2Cc2ccc(C(=O)NO)cc2)C1 [Tubastatin A]
Procedure, shortened: as §1

[3] = compound: CNC(=O)C1=CC=CC=C1NC2=NC(=NC=C2Cl)NC3=C(C=C(C=C3)N4CCOCC4)OC
Procedure, shortened: as §1

[4] = compound: CNC(=O)c1ccc(Nc2ncc(C(F)(F)F)c(NCc3nccnc3N(C)S(C)(=O)=O)n2)cc1 [defactinib]
Procedure, shortened: as §1

[5] = compound: CNc1nc(-c2ccc3c(N)n[nH]c3c2)cc(N2C[C@@H](C(=O)NC3CCCCC3)CC[C@H]2C)n1
Procedure, shortened: as §1

[6] = compound: COC(=O)N[C@@H](C)CNc1nccc(-c2cn(C(C)C)nc2-c2cc(Cl)cc(NS(C)(=O)=O)c2F)n1 [encorafenib]
Procedure, shortened: as §1

[7] = compound: COC(=O)[C@H](CCSC)NC(=O)C1=C(C=C(C=C1)NC[C@H](CS)N)C2=CC=CC=C2
Procedure, shortened: as §1

[8] = compound: COc1cc(Nc2ncc3c(n2)-c2ccc(Cl)cc2C(c2c(F)cccc2OC)=NC3)ccc1C(=O)O [alisertib]
Procedure, shortened: as §1

[9] = compound: COc1cc2nc(-c3cc(F)ccc3O)nc(N[C@@H]3CNC[C@H]3C(C)(C)O)c2cc1OC
Procedure, shortened: as §1

[10] = compound: COc1cc2ncnc(Nc3ccc(F)c(Cl)c3)c2cc1OCCCN1CCOCC1 [gefitinib]
Procedure, shortened: as §1

[11] = compound: CS(=O)(=O)CCNCc1ccc(-c2ccc3ncnc(Nc4ccc(OCc5cccc(F)c5)c(Cl)c4)c3c2)o1 [lapatinib]
Procedure, shortened: as §1

[12] = compound: CS(=O)(=O)N1CCN(Cc2cc3nc(-c4cccc5[nH]ncc45)nc(N4CCOCC4)c3s2)CC1 [pictilisib]
Procedure, shortened: as §1

[13] = compound: C[C@@H](Oc1cc(-c2cnn(C3CCNCC3)c2)cnc1N)c1c(Cl)ccc(F)c1Cl [crizotinib]
Procedure, shortened: as §1

[14] = compound: C[C@H](C1=CC=C(C=C1)C(=O)NC2=C3C=CNC3=NC=C2)N
Procedure, shortened: as §1

[15] = compound: C[C@H](Nc1ncnc2nc[nH]c12)c1cc2cccc(Cl)c2c(=O)n1-c1ccccc1 [duvelisib]
Procedure, shortened: as §1

[16] = compound: Cc1cc(Nc2cc(CN3CCOCC3)c3nc(C)c(Cc4ccc(Cl)cc4F)n3n2)n[nH]1 [gandotinib]
Procedure, shortened: as §1

[17] = compound: Cc1cc(Nc2cc(N3CCN(C)CC3)nc(Sc3ccc(NC(=O)C4CC4)cc3)n2)n[nH]1 [tozasertib]
Procedure, shortened: as §1

[18] = compound: Cc1ccc(-n2nc(C(C)(C)C)cc2NC(=O)Nc2ccc(OCCN3CCOCC3)c3ccccc23)cc1 [doramapimod]
Procedure, shortened: as §1

[19] = compound: Cc1ccc(NC(=O)c2ccc(CN3CC[C@H](N(C)C)C3)c(C(F)(F)F)c2)cc1Nc1nccc(-c2cncnc2)n1 [bafetinib]
Procedure, shortened: as §1

[20] = compound: Cc1cccc(CC(=O)N2CCc3c2ccc(-c2cn(C)c4ncnc(N)c24)c3F)n1
Procedure, shortened: as §1

Measured: log2 fold change

TUBB (UniProt P07437)
Sequence of UniProt P07437 (P07437 whole entry, looked up): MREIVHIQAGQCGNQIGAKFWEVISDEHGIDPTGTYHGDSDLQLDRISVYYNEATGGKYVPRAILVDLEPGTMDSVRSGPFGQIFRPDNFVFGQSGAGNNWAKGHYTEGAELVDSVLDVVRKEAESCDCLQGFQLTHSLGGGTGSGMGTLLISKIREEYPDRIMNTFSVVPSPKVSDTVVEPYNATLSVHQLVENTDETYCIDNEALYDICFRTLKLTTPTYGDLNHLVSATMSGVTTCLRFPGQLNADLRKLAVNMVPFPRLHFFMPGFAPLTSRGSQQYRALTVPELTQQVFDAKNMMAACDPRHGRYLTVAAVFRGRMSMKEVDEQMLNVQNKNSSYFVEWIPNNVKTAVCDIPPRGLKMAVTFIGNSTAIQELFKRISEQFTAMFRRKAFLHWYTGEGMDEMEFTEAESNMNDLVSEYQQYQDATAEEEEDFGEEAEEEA
inactive: [1] 0.01 | [2] -0.035 | [3] -0.001 | [4] 0.007 | [5] 0.007 | [6] -0.013 | [7] 0.081 | [8] 0.014 | [9] -0.012 | [10] -0.031 | [11] -0.035 | [12] -0.002 | [13] -0.043 | [14] -0.005 | [15] 0.008 | [16] 0.065 | [17] -0.022 | [18] -0.047 | [19] 0.024 | [20] -0.01

TMEM87A (UniProt Q8NBN3)
inactive: [1] -0.076 | [2] -0.013 | [3] -0.012 | [4] -0.006 | [5] -0.017 | [6] 0.022 | [7] -0.045 | [8] -0.02 | [9] 0.015 | [10] 0.022 | [11] -0.007 | [12] -0.015 | [13] 0.016 | [14] -0.082 | [15] 0.012 | [17] -0.029 | [18] 0.026 | [19] -0.007
active: [16] 0.242 | [20] 0.248

TTI1 (UniProt O43156)
inactive: [1] 0 | [2] -0.163 | [3] 0.015 | [4] 0.022 | [5] -0.035 | [6] 0.022 | [7] 0.026 | [8] -0.013 | [9] -0.011 | [10] -0.016 | [11] -0.011 | [12] -0.044 | [13] -0.11 | [14] -0.075 | [15] -0.005 | [16] -0.113 | [17] 0.028 | [18] 0.045 | [19] -0.016 | [20] 0.056

TUBE1 (UniProt Q9UJT0)
inactive: [1] 0.06 | [2] -0.001 | [3] 0.062 | [4] 0.107 | [5] -0.027 | [6] 0.036 | [7] -0.108 | [8] 0.052 | [9] -0.009 | [10] -0.005 | [11] -0.008 | [12] -0.005 | [13] 0.095 | [14] 0.214 | [15] -0.01 | [16] -0.076 | [17] 0.054 | [18] -0.034 | [19] -0.066 | [20] -0.029

TCAF2 (UniProt A6NFQ2)
Sequence of UniProt A6NFQ2 (A6NFQ2 whole entry, looked up): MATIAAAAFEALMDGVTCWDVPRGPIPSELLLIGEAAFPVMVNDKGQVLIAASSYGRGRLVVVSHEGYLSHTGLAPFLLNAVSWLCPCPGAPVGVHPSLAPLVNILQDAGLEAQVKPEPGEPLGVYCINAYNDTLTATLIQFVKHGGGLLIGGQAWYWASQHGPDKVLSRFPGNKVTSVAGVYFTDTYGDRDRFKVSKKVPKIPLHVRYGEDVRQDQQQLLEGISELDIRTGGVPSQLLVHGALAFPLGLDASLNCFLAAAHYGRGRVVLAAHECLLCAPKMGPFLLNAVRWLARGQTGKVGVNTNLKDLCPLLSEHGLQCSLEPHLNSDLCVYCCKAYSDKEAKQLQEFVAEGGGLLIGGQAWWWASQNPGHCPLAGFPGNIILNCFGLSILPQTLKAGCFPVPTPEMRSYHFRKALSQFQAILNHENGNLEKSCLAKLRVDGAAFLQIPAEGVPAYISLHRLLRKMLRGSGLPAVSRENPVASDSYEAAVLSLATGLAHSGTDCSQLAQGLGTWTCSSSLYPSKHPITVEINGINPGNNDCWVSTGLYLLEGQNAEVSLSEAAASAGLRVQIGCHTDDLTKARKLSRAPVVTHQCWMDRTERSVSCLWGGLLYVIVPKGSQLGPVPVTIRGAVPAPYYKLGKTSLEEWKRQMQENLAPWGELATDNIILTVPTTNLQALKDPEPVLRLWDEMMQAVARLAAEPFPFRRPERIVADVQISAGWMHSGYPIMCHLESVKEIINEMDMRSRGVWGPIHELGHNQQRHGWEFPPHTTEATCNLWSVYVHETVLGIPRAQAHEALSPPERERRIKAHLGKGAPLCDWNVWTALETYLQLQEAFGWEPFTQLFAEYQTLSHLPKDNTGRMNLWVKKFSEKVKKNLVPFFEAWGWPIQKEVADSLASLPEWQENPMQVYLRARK
inactive: [1] -0.016 | [2] -0.183 | [3] -0.026 | [4] 0.067 | [5] -0.026 | [6] 0.006 | [7] 0.044 | [8] 0.03 | [9] -0.067 | [10] -0.042 | [11] 0.024 | [12] -0.017 | [13] -0.108 | [14] -0.02 | [15] 0.004 | [16] -0.098 | [17] 0.008 | [18] -0.03 | [19] -0.048 | [20] 0.041

UBE3B (UniProt Q7Z3V4)
Sequence of UniProt Q7Z3V4 (Q7Z3V4 whole entry, looked up): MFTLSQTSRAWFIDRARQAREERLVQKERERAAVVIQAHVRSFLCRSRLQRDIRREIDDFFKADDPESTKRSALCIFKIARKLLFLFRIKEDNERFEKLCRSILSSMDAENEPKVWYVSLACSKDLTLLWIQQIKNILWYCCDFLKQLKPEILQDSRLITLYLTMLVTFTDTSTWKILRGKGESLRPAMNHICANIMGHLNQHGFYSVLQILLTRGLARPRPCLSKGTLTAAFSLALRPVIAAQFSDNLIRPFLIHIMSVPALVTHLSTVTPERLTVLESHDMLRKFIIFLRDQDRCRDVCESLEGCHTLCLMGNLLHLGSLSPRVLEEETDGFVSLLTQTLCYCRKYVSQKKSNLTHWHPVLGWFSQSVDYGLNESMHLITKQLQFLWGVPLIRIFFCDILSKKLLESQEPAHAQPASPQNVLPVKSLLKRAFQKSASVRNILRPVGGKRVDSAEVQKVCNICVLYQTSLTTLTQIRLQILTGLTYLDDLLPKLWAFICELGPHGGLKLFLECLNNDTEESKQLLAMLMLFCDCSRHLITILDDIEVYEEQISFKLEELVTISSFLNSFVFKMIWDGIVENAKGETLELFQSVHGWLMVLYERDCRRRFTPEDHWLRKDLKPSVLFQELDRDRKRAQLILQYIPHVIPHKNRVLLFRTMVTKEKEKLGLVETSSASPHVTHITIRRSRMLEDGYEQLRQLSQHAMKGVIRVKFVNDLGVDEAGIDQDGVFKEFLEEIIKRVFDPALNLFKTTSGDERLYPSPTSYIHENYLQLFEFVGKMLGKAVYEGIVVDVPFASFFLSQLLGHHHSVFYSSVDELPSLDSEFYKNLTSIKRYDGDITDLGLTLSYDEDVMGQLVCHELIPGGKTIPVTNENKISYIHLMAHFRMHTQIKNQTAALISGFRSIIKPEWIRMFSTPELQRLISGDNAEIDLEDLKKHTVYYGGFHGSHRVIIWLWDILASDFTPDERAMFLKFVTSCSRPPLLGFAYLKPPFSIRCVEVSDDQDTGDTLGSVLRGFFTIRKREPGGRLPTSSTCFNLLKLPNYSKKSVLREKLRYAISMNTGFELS
inactive: [1] -0.07 | [2] -0.134 | [3] 0.136 | [4] 0.028 | [5] 0.008 | [6] 0.102 | [7] -0.047 | [8] 0 | [9] 0.006 | [10] 0.044 | [11] -0.019 | [12] 0.025 | [13] -0.027 | [14] -0.174 | [15] 0.136 | [16] -0.17 | [17] -0.005 | [18] 0.083 | [19] -0.082 | [20] 0.203

UBTF (UniProt P17480)
inactive: [1] 0.026 | [2] -0.135 | [3] -0.008 | [4] 0.007 | [5] 0.004 | [6] -0.002 | [7] 0.073 | [8] 0.055 | [9] -0.018 | [10] 0.045 | [11] -0.013 | [12] -0.024 | [13] -0.037 | [14] 0.071 | [15] -0.015 | [16] -0.103 | [17] 0.004 | [18] -0.008 | [19] -0.039 | [20] -0.011

TPP2 (UniProt P29144)
inactive: [1] 0.018 | [2] -0.028 | [3] -0.014 | [4] -0.014 | [5] -0.03 | [6] 0 | [7] 0.068 | [8] -0.02 | [9] 0 | [10] 0.008 | [11] -0.007 | [12] 0.014 | [13] -0.009 | [14] 0.035 | [15] 0.011 | [16] -0.011 | [17] -0.009 | [18] 0.007 | [19] -0.008 | [20] -0.011

TDRD3 isoform 3 (UniProt Q9H7E2)
inactive: [1] 0.043 | [2] -0.08 | [3] 0.025 | [4] 0.033 | [5] 0.097 | [6] -0.006 | [7] -0.029 | [8] -0.084 | [9] -0.042 | [10] 0.297 | [11] 0.005 | [12] -0.038 | [13] 0.024 | [14] 0.127 | [15] -0.02 | [16] -0.068 | [17] 0.034 | [18] -0.151 | [19] 0.093 | [20] 0.01

TMPO (UniProt P42166)
Sequence of UniProt P42166 (P42166 whole entry, looked up): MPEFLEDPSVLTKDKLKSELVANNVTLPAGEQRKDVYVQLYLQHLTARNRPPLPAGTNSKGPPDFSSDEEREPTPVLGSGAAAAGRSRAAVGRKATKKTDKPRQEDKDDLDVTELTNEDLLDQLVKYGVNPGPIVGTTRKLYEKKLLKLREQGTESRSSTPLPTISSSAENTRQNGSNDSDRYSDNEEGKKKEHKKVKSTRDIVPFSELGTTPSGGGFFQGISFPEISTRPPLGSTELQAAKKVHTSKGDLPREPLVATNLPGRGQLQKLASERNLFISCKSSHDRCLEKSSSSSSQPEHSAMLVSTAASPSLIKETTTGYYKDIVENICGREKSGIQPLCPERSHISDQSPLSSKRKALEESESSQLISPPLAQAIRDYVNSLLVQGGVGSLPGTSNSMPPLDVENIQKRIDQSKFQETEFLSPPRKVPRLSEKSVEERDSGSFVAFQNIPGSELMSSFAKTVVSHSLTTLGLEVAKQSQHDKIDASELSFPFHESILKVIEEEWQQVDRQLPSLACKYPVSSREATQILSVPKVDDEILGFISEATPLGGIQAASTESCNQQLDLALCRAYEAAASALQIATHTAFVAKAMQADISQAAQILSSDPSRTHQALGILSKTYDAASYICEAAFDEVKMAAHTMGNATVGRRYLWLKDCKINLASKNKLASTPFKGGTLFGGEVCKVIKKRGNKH
inactive: [1] -0.196 | [2] -0.145 | [3] 0.002 | [4] 0.028 | [5] -0.003 | [6] 0.011 | [7] 0.174 | [8] -0.024 | [9] 0.012 | [10] 0.011 | [11] 0.018 | [12] -0.012 | [13] 0.016 | [14] -0.179 | [15] 0.023 | [16] -0.048 | [17] 0.016 | [18] -0.017 | [19] -0.021 | [20] 0.034

UBE2D1 (UniProt P51668)
Sequence of UniProt P51668 (P51668 whole entry, looked up): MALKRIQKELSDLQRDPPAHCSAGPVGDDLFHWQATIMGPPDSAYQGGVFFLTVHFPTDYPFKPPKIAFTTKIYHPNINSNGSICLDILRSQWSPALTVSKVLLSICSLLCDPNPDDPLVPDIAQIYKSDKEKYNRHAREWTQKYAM
inactive: [1] 0.003 | [2] -0.045 | [3] 0.06 | [4] 0.028 | [5] -0.027 | [6] -0.025 | [7] -0.042 | [8] 0.028 | [9] -0.036 | [10] 0.106 | [11] 0.052 | [12] 0.043 | [13] 0.01 | [14] -0.012 | [15] 0.031 | [16] -0.047 | [17] 0.081 | [18] 0.038 | [19] -0.058 | [20] -0.033

TGOLN2 isoform 7 (UniProt O43493)
inactive: [1] -0.053 | [2] 0.003 | [3] -0.052 | [4] 0.005 | [5] 0.045 | [6] 0.014 | [7] -0.031 | [8] -0.059 | [9] 0.02 | [10] -0.048 | [11] -0.007 | [12] 0.001 | [13] 0.045 | [14] -0.051 | [15] 0.021 | [16] 0.034 | [17] -0.065 | [18] -0.03 | [19] 0.032 | [20] 0.034

TPST2 (UniProt O60704)
active: [14] -0.671
inactive: [1] -0.107 | [2] 0.059 | [3] 0.041 | [4] -0.038 | [5] -0.02 | [6] 0.03 | [7] -0.049 | [8] 0.478 | [9] 0.025 | [10] 0.072 | [11] 0.028 | [12] 0.621 | [13] -0.046 | [15] -0.029 | [16] 0.109 | [17] -0.043 | [18] 0.057 | [19] 0.022 | [20] 0.126

TPP2 (UniProt Q5VZU9)
inactive: [1] -0.099 | [2] -0.121 | [3] 0.092 | [4] 0.062 | [5] 0.068 | [6] -0.076 | [7] 0.058 | [8] 0.006 | [9] 0.076 | [10] 0.011 | [11] -0.023 | [12] 0.069 | [13] -0.057 | [15] 0.02 | [16] 0.104 | [17] -0.087 | [18] -0.029 | [19] -0.044 | [20] 0.137
active: [14] -0.309

TNIK isoform 4 (UniProt Q9UKE5)
Sequence of UniProt Q9UKE5 (Q9UKE5 whole entry, looked up): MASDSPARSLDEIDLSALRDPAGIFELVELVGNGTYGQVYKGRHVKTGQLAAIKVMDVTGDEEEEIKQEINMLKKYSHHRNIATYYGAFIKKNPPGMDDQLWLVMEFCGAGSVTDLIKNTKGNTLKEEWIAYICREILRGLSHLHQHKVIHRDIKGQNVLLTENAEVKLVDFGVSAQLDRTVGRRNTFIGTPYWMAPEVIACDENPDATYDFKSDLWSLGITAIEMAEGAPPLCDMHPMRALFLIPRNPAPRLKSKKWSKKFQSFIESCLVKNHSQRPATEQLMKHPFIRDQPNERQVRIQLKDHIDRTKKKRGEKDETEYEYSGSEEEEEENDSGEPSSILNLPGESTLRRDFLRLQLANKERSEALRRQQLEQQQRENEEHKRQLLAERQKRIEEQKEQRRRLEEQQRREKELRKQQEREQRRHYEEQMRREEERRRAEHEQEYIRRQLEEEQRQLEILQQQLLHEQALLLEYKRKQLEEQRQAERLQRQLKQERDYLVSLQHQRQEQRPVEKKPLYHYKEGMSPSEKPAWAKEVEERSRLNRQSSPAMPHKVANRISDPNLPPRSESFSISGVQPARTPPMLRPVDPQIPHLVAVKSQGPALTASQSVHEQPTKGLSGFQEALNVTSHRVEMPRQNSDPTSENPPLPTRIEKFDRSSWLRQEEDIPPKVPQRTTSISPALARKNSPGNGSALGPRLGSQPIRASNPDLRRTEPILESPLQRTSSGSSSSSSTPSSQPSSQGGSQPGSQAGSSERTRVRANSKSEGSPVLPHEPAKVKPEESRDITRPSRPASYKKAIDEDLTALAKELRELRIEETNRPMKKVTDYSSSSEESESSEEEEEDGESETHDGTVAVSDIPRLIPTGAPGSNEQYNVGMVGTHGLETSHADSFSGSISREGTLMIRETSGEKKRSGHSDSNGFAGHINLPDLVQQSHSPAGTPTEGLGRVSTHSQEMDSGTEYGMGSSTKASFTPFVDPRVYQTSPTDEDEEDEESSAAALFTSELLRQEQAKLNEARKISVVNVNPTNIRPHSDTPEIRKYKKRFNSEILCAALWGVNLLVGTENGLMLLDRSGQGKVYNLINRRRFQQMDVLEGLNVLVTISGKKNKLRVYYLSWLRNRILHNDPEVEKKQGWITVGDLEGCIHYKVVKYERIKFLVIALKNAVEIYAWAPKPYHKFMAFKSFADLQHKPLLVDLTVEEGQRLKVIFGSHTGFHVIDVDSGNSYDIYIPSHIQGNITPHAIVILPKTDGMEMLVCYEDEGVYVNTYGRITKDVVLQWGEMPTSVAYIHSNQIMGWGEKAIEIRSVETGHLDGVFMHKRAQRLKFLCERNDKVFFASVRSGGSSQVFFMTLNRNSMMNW
inactive: [1] -0.015 | [2] -0.071 | [3] 0.085 | [4] 0.148 | [5] -0.04 | [6] -0.026 | [7] -0.097 | [8] -0.026 | [9] 0.247 | [10] -0.005 | [11] -0.017 | [12] 0.012 | [13] -0.055 | [14] 0.038 | [15] 0.004 | [16] 0.153 | [17] 0.098 | [18] 0.205 | [19] -0.007 | [20] -0.04

TYW3 (UniProt Q6IPR3)
Sequence of UniProt Q6IPR3 (Q6IPR3 whole entry, looked up): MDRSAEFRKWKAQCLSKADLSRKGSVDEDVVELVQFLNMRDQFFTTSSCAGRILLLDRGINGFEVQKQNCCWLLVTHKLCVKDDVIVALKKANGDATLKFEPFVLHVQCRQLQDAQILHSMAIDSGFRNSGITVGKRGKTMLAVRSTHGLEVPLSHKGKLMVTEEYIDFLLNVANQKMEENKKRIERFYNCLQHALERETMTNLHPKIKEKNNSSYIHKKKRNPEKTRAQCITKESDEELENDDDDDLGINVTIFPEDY
inactive: [1] -0.033 | [2] 0.014 | [3] -0.007 | [4] -0.021 | [5] 0.061 | [6] 0.027 | [7] -0.064 | [8] -0.03 | [9] 0.019 | [10] 0.01 | [11] -0.014 | [12] 0.008 | [13] -0.022 | [14] -0.144 | [15] 0.018 | [16] 0.1 | [17] 0 | [18] 0.054 | [19] 0.051 | [20] 0.176
